Screening results (PubChem)
Many of the other results were omitted from the sample, so hits are more common in it than they were.
IL-1B inflam inh: qHTS for Inhibitors of Inflammasome Signaling: IL-1-beta AlphaLISA Primary Screen; 360,000 tested, 4.7% active; activity change, % at 57.5 µM; THP-1 LPS/ATP IL-1B secretion, AlphaLISA, 16 h; stronger effect = lower value; in the data active = activity change below about -50%; inconclusive = mostly about -30% to -49%
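Secreted IL-1B measured by AlphaLISA bead assay after 16 h compound exposure of THP-1 cells; compounds (final up to 57.5 uM) added 1 h before LPS (250 ng/mL) and ATP (1.25 mM) stimulation; lower signal means less secretion.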
HT1080NT lethal: qHTS for induction of synthetic lethality in tumor cells producing 2HG: qHTS for the HT-1080-NT fibrosarcoma cell line; HT-1080-NT fibrosarcoma viability, CellTiter-Glo ATP luminescence, 48 h; Potency, µM (doses to about 46.1 µM), actives largely listed as cytotoxic; 360,000 tested, 1.6% active; AID 686970, 2013;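 note: NT is the 2HG producing partner of a matched IDH1 knockdown line; nearly all actives have a fitted effect of over 55% in size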
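Fibrosarcoma NT cells, 750 per well in 5% FBS RPMI, were exposed to compound for 48 hours. Viability: CellTiter-Glo luminescence.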
ALOX12 inh: Primary qHTS assay for inhibitors of human arachidonate 12S-lipoxygenase (ALOX12): Round 2; Potency, µM (titrated, usually from 108 µM), most hits filed as inhibitors; 580,000 tested, 1.1% active; Polyunsaturated fatty acid lipoxygenase ALOX12 (Homo sapiens), P18054; AID 1671190, 2021; purified 12hLO, xylenol orange hydroperoxide absorbance
Target sequence (P18054 whole entry, looked up): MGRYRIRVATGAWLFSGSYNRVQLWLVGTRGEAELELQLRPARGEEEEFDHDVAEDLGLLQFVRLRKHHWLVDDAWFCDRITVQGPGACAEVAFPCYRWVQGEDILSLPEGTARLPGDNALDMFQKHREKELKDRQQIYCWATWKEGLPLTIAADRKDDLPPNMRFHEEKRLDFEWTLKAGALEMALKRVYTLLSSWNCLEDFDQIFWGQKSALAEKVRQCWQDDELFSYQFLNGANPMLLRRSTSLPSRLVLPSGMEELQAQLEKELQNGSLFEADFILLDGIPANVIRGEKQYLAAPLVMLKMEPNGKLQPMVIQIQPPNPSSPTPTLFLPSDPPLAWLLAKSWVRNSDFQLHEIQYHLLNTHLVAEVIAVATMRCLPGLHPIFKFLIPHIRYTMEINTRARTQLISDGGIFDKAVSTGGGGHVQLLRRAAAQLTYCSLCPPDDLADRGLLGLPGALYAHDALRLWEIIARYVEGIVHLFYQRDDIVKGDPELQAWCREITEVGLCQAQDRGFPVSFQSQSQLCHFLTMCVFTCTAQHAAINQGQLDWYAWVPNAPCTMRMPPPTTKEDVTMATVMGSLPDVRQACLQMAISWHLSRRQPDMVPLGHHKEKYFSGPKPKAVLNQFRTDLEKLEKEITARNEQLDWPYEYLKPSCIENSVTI
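Purified human 12hLO at 150 nM in 25 mM Hepes, 0.01% Triton X-100, pH 7.0, preincubated 15 min at room temperature with compound. Reaction started with 40 uM arachidonic acid, 30 min at room temperature. Hydroperoxide measured by Fe-xylenol orange, 573/405 nm absorbance ratio.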
DT40 TDP1 no CPT: qHTS for Inhibitors of human tyrosyl-DNA phosphodiesterase 1 (TDP1): qHTS in cells in absence of CPT; DT40 Tdp1-/- hTDP1 cells, no CPT, ATP luminescence, 48 h; 420,000 tested, 15% active; AID 686978, 2013; Potency, µM (series often up to 46.2 µM), most hits filed as inhibitors; note: nearly all actives have a fitted effect of over 55% in size
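Growth of hTDP1-complemented DT40 Tdp1-knockout cells is measured by ATP luminescence after at least 48 hr compound exposure at 37 °C, with DMSO substituting for the 20 nM CPT used in the parallel screen.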
DT40 TDP1 CPT: qHTS for Inhibitors of human tyrosyl-DNA phosphodiesterase 1 (TDP1): qHTS in cells in presence of CPT | chicken DT40 Tdp1-/-;hTDP1 cells + 20 nM CPT, ATP luminescence, 48 h | Potency, µM (series often up to 46.2 µM), hits mostly inhibitors | 420,000 tested, 12% active | AID 686979, 2013; note: nearly all actives have a fitted effect of over 55% in size
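Chicken DT40 Tdp1-/- cells stably complemented with human TDP1 were seeded at 400 cells/well in medium containing 20 nM camptothecin, exposed to pin-transferred compounds, and grown at 37 °C for at least 48 hr. Viability was read as ATP luminescence.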
HT1080 IDH1KD tx: qHTS for induction of synthetic lethality in tumor cells producing 2HG: qHTS for the HT-1080-IDH1KD cell line. HT-1080 IDH1 knockdown viability, ATP luminescence, 48 h. Potency, µM (doses to about 46.1 µM), actives largely listed as cytotoxic. 360,000 tested, 2% active. AID 686971, 2013
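Knockdown cells (IDH1KD HT-1080) received compounds 2 h after plating at 750 cells/well and were kept 48 h at 37 °C in 5% FBS RPMI. A CellTiter-Glo luminescence read gave % activity for curve fitting.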
Large screens that a line does not name were inactive. Unless noted, calls come from the whole dose curve; as a rule, active = well fitted curve in the direction sought with a large enough effect; inconclusive = small, poorly fitted or top-dose-only effect, or another doubt; inactive = no such curve, though single readings can be large; an effect the other way counts as inactive or inconclusive.

CC(CCc1ccccc1)NC(=O)C1CCN(C(=O)c2sccc2-n2cccc2)CC1 (configuration not stated)	DT40 TDP1 no CPT 21µM, DT40 TDP1 CPT inconclusive
CC(Oc1ccc(Cl)cc1Cl)C(=O)Nc1ccc(N2CCN(C)CC2)cc1 (configuration not stated)	HT1080NT lethal inconclusive, ALOX12 inh inconclusive, DT40 TDP1 no CPT 18.4µM, DT40 TDP1 CPT inconclusive, HT1080 IDH1KD tx inconclusive
COc1ccc(NC(=S)Nc2ccccn2)cc1	DT40 TDP1 no CPT inconclusive, DT40 TDP1 CPT inconclusive
C/C(=N/Nc1ccc(S(N)(=O)=O)cc1[N+](=O)[O-])c1ccc(C2CCCCC2)cc1	none (no result: IL-1B inflam inh, HT1080NT lethal, DT40 TDP1 no CPT, DT40 TDP1 CPT, HT1080 IDH1KD tx)
CCn1c(-c2ccccc2)c[nH]c1=S	ALOX12 inh inconclusive, DT40 TDP1 no CPT inconclusive
Cc1ccc(S(=O)(=O)NC2CCN(S(C)(=O)=O)CC2)c(Br)c1	none (no result: IL-1B inflam inh, HT1080NT lethal, DT40 TDP1 no CPT, DT40 TDP1 CPT, HT1080 IDH1KD tx)
Cc1ccc(CNC(=O)c2ccc(N3CCCC3=O)cc2)cc1	none
NCCCC[C@H](N)C(=O)O	none (no result: IL-1B inflam inh, HT1080NT lethal, ALOX12 inh, HT1080 IDH1KD tx)
Cc1ccc(C)c(NCC(=O)c2ccc(Cl)cc2)c1	ALOX12 inh 35µM, DT40 TDP1 no CPT inconclusive, DT40 TDP1 CPT inconclusive
CC1CCN(C(=O)C(C)Nc2ccc3oc(C4CC4)nc3c2)CC1 (configuration not stated)	none (no result: IL-1B inflam inh, HT1080NT lethal, DT40 TDP1 no CPT, DT40 TDP1 CPT, HT1080 IDH1KD tx)
COc1ccc(-c2cc3nc(C)c(CCC(=O)N4CCN(c5ccccn5)CC4)c(C)n3n2)c(OC)c1	DT40 TDP1 no CPT 16µM, DT40 TDP1 CPT inconclusive
Fc1ccc(N2CCN(c3ncnc4c3nnn4Cc3ccccc3Cl)CC2)cc1	DT40 TDP1 no CPT 15µM, DT40 TDP1 CPT inconclusive
CCN1C(=O)C(=Cc2cccc(OC)c2Oc2ccc([N+](=O)[O-])cc2[N+](=O)[O-])SC1=S	IL-1B inflam inh -95, HT1080NT lethal 2.6µM, DT40 TDP1 no CPT 1.5µM, DT40 TDP1 CPT 1.5µM, HT1080 IDH1KD tx 3.3µM
Cc1cc(NC(=S)N(Cc2ccc(Cl)cc2)Cc2ccc(C(=O)O)cc2)ccc1Cl	ALOX12 inh 40µM
COc1ccc(CCC(=O)Nc2cc(Cl)ccc2N2CCN(C)CC2)cc1	IL-1B inflam inh inconclusive, DT40 TDP1 no CPT inconclusive, DT40 TDP1 CPT inconclusive
CC(C)CCNC(=O)c1onc(CSc2ccc(F)cc2)c1C(=O)NCCC(C)C	DT40 TDP1 no CPT inconclusive, DT40 TDP1 CPT inconclusive
COc1cccc(OC)c1C(=O)Nc1ccc(C(=O)c2ccncc2)cc1	DT40 TDP1 no CPT inconclusive, DT40 TDP1 CPT 13µM
COc1ccc(C(=O)N2CCN(C(=O)N3CC4CC(C3)[C@H]3CCCC(=O)N3C4)CC2)cn1 (some centres not stated)	none (no result: IL-1B inflam inh, HT1080NT lethal, DT40 TDP1 no CPT, DT40 TDP1 CPT, HT1080 IDH1KD tx)
C=C(C)COc1ccc(-c2n[nH]c(C)c2-c2ccc(OC)cc2)c(O)c1	IL-1B inflam inh -51.1, HT1080NT lethal 20.6µM, ALOX12 inh inconclusive, DT40 TDP1 no CPT inconclusive, DT40 TDP1 CPT inconclusive, HT1080 IDH1KD tx 18.4µM
COc1cccc2sc(N3CCN(C(=O)CS(=O)(=O)c4ccc(Cl)cc4)CC3)nc12	DT40 TDP1 no CPT 18µM, DT40 TDP1 CPT 16µM (no result: IL-1B inflam inh, HT1080NT lethal, HT1080 IDH1KD tx)
COc1ccc(CCNC(=O)[C@@H](C)C2CC[C@@]3(C)CC[C@H](NC(=O)c4ccncc4)[C@@H](C)[C@@H]3[C@H]2O)cc1OC (some centres not stated)	none (no result: IL-1B inflam inh, HT1080NT lethal, DT40 TDP1 no CPT, DT40 TDP1 CPT, HT1080 IDH1KD tx)
[O-]/[N+](=C/c1ccc(F)cc1)c1ccc(Cl)cc1	DT40 TDP1 no CPT 9.2µM, DT40 TDP1 CPT 16.4µM (no result: ALOX12 inh)
CC(C)(C)C1CCC(CN2C(Nc3ccccc3)=NC[C@@H]2Cc2ccccc2)CC1 (some centres not stated)	IL-1B inflam inh inconclusive, ALOX12 inh inconclusive, DT40 TDP1 no CPT 13µM, DT40 TDP1 CPT 23µM
Cc1ccc(SC[C@H](Cc2ccccc2)N2CCN(CCc3ccccc3)CCC2=O)cc1	DT40 TDP1 no CPT inconclusive, DT40 TDP1 CPT inconclusive, HT1080 IDH1KD tx inconclusive
Cc1ccccc1S(=O)(=O)NCc1cccnc1	none
Cn1cc(CN2CCCC(C(=O)Nc3cccc(-n4cccn4)c3)C2)cn1 (configuration not stated)	none
